We go through six compounds from PubChem BioAssay (EPA / NIEHS).

Assay [1] in a line: BSK_CASM3C_SRB: Viability Assessment in the BioMAP Diversity Plus: CASM3C Assay (AID 2283050).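 Further: total protein by SRB staining as cytotoxicity measure in parallel cultures; cells exposed to compound for 24 h.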 As to conditions: primary human coronary artery smooth muscle cells.
Read-out in assay [2]: Thrombomodulin, THBD (gene 7056)
Nature of the assay: BSK_CASM3C_Thrombomodulin: BioMAP Diversity Plus: CASM3C Assay for Thrombomodulin Biomarker Activity (AID 2283051).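 Further: thrombomodulin protein level measured by ELISA 24 h after dosing.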 Conditions: primary human coronary artery smooth muscle cells; actives raise or lower the signal.

Read-out in assay [3]: Tissue Factor, F3 (gene 2152)
As to the kind of experiment: BSK_CASM3C_TissueFactor: BioMAP Diversity Plus: CASM3C Assay for Tissue Factor Biomarker Activity (AID 2283052).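 Further: cell surface tissue factor protein level read by ELISA.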 As to conditions: primary human coronary artery smooth muscle cells; actives raise or lower the signal.

Read-out in assay [4]: Interferon-gamma inducible Protein 10 (IP10), CXCL10 (gene 3627)
As to the kind of experiment: BSK_hDFCGF_IP10: BioMAP Diversity Plus: hDFCGF Assay for Interferon-gamma inducible Protein 10 (IP10) Biomarker Activity (AID 2283053). Conditions: primary human foreskin fibroblasts; actives raise or lower the signal. The procedure, abridged: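 ELISA quantification of IP-10 after a 24 h chemical exposure of human dermal foreskin fibroblast primary cultures. Both increases and decreases versus DMSO fitted.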

Read-out in assay [5]: Urokinase-type plasminogen activator receptor (uPAR), PLAUR (gene 5329)
As to the kind of experiment: BSK_CASM3C_uPAR: BioMAP Diversity Plus: CASM3C Assay for Urokinase-type plasminogen activator receptor (uPAR) Biomarker Activity (AID 2283054).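 Further: cell-surface uPAR protein level quantified by ELISA.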 Conditions: primary human coronary artery smooth muscle cells; actives raise or lower the signal.

Read-out in assay [6]: Vascular cell adhesion molecule 1 (VCAM1), VCAM1 (gene 7412)
As to the kind of experiment: BSK_CASM3C_VCAM1: BioMAP Diversity Plus: CASM3C Assay for Vascular cell adhesion molecule 1 (VCAM1) Biomarker Activity (AID 2283055).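 Further: VCAM-1 protein level quantified by ELISA on the cells.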 As to conditions: primary human coronary artery smooth muscle cells; actives raise or lower the signal.

Read-out in assay [7]: Collagen III, COL3A1 (gene 1281)
As to the kind of experiment: BSK_hDFCGF_CollagenIII: BioMAP Diversity Plus: hDFCGF Assay for Collagen III Biomarker Activity (AID 2283056). As to conditions: primary human foreskin fibroblasts; actives raise or lower the signal. The procedure, abridged:
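ELISA read-out of collagen III from human skin fibroblast cultures sampled 24 h post-dosing. Values were derived by bidirectional fitting relative to the DMSO vehicle control.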

Read-out in assay [8]: Epidermal growth factor receptor (EGFR), EGFR (gene 1956)
As to the kind of experiment: BSK_hDFCGF_EGFR: BioMAP Diversity Plus: hDFCGF Assay for Epidermal growth factor receptor (EGFR) Biomarker Activity (AID 2283057). Conditions: primary human foreskin fibroblasts; actives raise or lower the signal. The gist of the method: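 EGFR levels by ELISA in human dermal fibroblast cultures, 24 h post-treatment, fitted bidirectionally versus DMSO. Parallel wells stained with sulforhodamine B to detect overt cytotoxicity.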

A short description of assay [9]: BSK_hDFCGF_Proliferation: Cell Proliferation Assessment in the BioMAP Diversity Plus: hDFCGF Assay (AID 2283059).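 Further: curves fitted for both rise and fall of signal versus DMSO baseline.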 Conditions: primary human foreskin fibroblasts. The gist of the method:
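This proliferation readout used SRB total-protein staining of human foreskin fibroblasts […], normalized to DMSO with bidirectional curve fitting.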

Read-out in assay [10]: Macrophage colony-stimulating factor (MCSF), CSF1 (gene 1435)
Nature of the assay: BSK_hDFCGF_MCSF: BioMAP Diversity Plus: hDFCGF Assay for Macrophage colony-stimulating factor (MCSF) Biomarker Activity (AID 2283060). Conditions: primary human foreskin fibroblasts; actives raise or lower the signal. The procedure, abridged:
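Primary human foreskin fibroblasts dosed with chemical; 24 h later, M-CSF quantified by ELISA; curves fitted in both directions vs DMSO negative control.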

A short description of assay [11]: BSK_hDFCGF_SRB: Viability Assessment in the BioMAP Diversity Plus: hDFCGF Assay (AID 2283061).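 Further: cells exposed to compound for 24 h before the read.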 As to conditions: primary human foreskin fibroblasts. The gist of the method: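 Readout is SRB absorbance at 560 nm, reflecting total protein in parallel cultures of human foreskin fibroblasts harvested 24 h after chemical dosing. Activity was fitted bidirectionally relative to DMSO.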

Read-out in assay [12]: TIMP metallopeptidase inhibitor 1 (TIMP1), TIMP1 (gene 7076)
As to the kind of experiment: BSK_hDFCGF_TIMP1: BioMAP Diversity Plus: hDFCGF Assay for TIMP metallopeptidase inhibitor 1 (TIMP1) Biomarker Activity (AID 2283062). Conditions: primary human foreskin fibroblasts; actives raise or lower the signal. The gist of the method: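 Human skin fibroblasts (primary), hDFCGF system; compound exposure 24 h; TIMP-1 by ELISA; bidirectional fit vs DMSO negative control; overt cytotoxicity by SRB in parallel wells.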

Read-out in assay [13]: Monokine induced gamma interferon (MIG), CXCL9 (gene 4283)
As to the kind of experiment: BSK_hDFCGF_MIG: BioMAP Diversity Plus: hDFCGF Assay for Monokine induced gamma interferon (MIG) Biomarker Activity (AID 2283063). Conditions: primary human foreskin fibroblasts; actives raise or lower the signal. The procedure, abridged:
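Chemicals were added to primary human foreskin fibroblast cultures, which were sampled 24 h later. MIG levels were then quantified by ELISA and responses fitted in both directions relative to DMSO.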

Read-out in assay [14]: Matrix Metallopeptidase 1 (MMP1), MMP1 (gene 4312)
As to the kind of experiment: BSK_hDFCGF_MMP1: BioMAP Diversity Plus: hDFCGF Assay for Matrix Metallopeptidase 1 (MMP1) Biomarker Activity (AID 2283064). As to conditions: primary human foreskin fibroblasts; actives raise or lower the signal. The gist of the method:
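Human foreskin fibroblasts exposed to chemical for 24 h; MMP1 detected by ELISA, with DMSO as baseline for bidirectional fitting.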

Read-out in assay [15]: Vascular cell adhesion molecule 1 (VCAM1), VCAM1 (gene 7412)
Nature of the assay: BSK_hDFCGF_VCAM1: BioMAP Diversity Plus: hDFCGF Assay for Vascular cell adhesion molecule 1 (VCAM1) Biomarker Activity (AID 2283065).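 On AC50: VCAM-1 protein level quantified by ELISA after 24 h chemical exposure.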 As to conditions: primary human foreskin fibroblasts; actives raise or lower the signal. The procedure, abridged: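 Human foreskin fibroblast primary cells, chemical exposure 24 h; VCAM-1 by ELISA; bidirectional fit, DMSO = negative control/baseline.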

Read-out in assay [16]: Plasminogen activator inhibitor-1 (PAI1), SERPINE1 (gene 5054)
Nature of the assay: BSK_hDFCGF_PAI1: BioMAP Diversity Plus: hDFCGF Assay for Plasminogen activator inhibitor-1 (PAI1) Biomarker Activity (AID 2283066). Conditions: primary human foreskin fibroblasts; actives raise or lower the signal. The procedure, abridged:
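PAI-1 levels in human dermal foreskin fibroblasts were quantified by ELISA 24 h after dosing, with gain or loss analysed against DMSO. Overt cytotoxicity was checked by sulforhodamine B total-protein staining in parallel cultures.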

Read-out in assay [17]: Intercellular Adhesion Molecule 1 (ICAM1), ICAM1 (gene 3383)
Nature of the assay: BSK_KF3CT_ICAM1: BioMAP Diversity Plus: KF3CT Assay for Intercellular Adhesion Molecule 1 (ICAM1) Biomarker Activity (AID 2283067). Conditions: primary human keratinocytes with fibroblasts; actives raise or lower the signal. The procedure, abridged: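 ICAM-1 levels are measured by ELISA 24 h after dosing a primary human co-culture of keratinocytes and foreskin fibroblasts. Activity in either direction is fitted relative to DMSO vehicle.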

Read-out in assay [18]: Interferon-gamma inducible Protein 10 (IP10), CXCL10 (gene 3627)
As to the kind of experiment: BSK_KF3CT_IP10: BioMAP Diversity Plus: KF3CT Assay for Interferon-gamma inducible Protein 10 (IP10) Biomarker Activity (AID 2283068). Conditions: primary human keratinocytes with fibroblasts; actives raise or lower the signal. The gist of the method: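 Signal is secreted/surface IP-10 by ELISA in a human primary skin co-culture of keratinocytes and foreskin fibroblasts, taken 24 h post-dosing; DMSO served as negative control.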

The nature of assay [19]: BSK_KF3CT_SRB: Viability Assessment in the BioMAP Diversity Plus: KF3CT Assay (AID 2283069).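 Further: read 24 h after compound addition; fitted for both signal gain and loss against DMSO baseline.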 Conditions: primary human keratinocytes with fibroblasts. The procedure, abridged:
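Overt cytotoxicity is assessed as total protein by sulforhodamine B staining in parallel human skin co-cultures at 24 h after dosing. DMSO serves as negative control and baseline.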

Read-out in assay [20]: Interleukin-8 (IL8), CXCL8 (gene 3576)
Nature of the assay: BSK_hDFCGF_IL8: BioMAP Diversity Plus: hDFCGF Assay for Interleukin-8 (IL8) Biomarker Activity (AID 2283058). Conditions: primary human foreskin fibroblasts; actives raise or lower the signal. The procedure, abridged: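 Cells used are human skin primary fibroblasts. Chemical is added, cultures run 24 h, then IL-8 is quantified by ELISA, and gain or loss versus DMSO control is fitted in both directions.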

Structures are written as SMILES. Active and inactive are the calls of the source. How the source made its calls: active means hit-call score of the fitted dose curve at least 0.9, where 1 is the maximum; inactive means score below 0.9.

With `CCCSP(=O)(OCC)Oc1ccc(Br)cc1Cl` (configuration not stated), the result in assay [1], in assay [3], in [5], in assay [6], in [8] and in assay [11] was inactive. Besides, the outcome in assay [12], in [13], in assay [14], in assay [16], in [17] and in [18] was inactive. The AC50 is 11.5 µM (active) in [2]; 20 µM (active) in assay [4]; 20 µM (active) in assay [7]; 31.7 µM (active) in assay [9]; 17.4 µM (active) in [10]; 27.7 µM (active) in [15]. In addition, in [19], the AC50 is 22.7 µM (active).
As for `CCOP(=O)(SC(C)CC)N1CCSC1=O` (configuration not stated), the outcome in [1], in [2], in assay [3], in assay [4], in assay [5] and in assay [6] was inactive. Further, the outcome in assay [7], in [8], in [20], in assay [9], in assay [10] and in assay [11] was inactive. Further, the outcome in [12], in assay [13], in assay [14], in [15], in [16] and in assay [17] was inactive. In assay [19], the outcome was inactive. For the same compound, in [18], the AC50 is 0.704 µM (active).
Turning to `Cc1nn(-c2cc(NS(C)(=O)=O)c(Cl)cc2Cl)c(=O)n1C(F)F`, the result in [1], in assay [2], in assay [3], in [4], in assay [5] and in assay [6] was inactive. For the same compound, the result in assay [7], in [8], in [20], in assay [9], in assay [10] and in assay [11] was inactive. The outcome in assay [12], in assay [13], in assay [14], in assay [15], in [16] and in assay [17] was inactive. The result in assay [18] and in [19] was inactive.
With `CC(COc1ccc(Oc2ccccc2)cc1)Oc1ccccn1` (configuration not stated), the result in assay [1], in [2], in assay [3], in [4], in assay [5] and in [6] was inactive. Besides, the outcome in assay [7], in assay [8], in assay [10], in [11], in assay [12] and in assay [13] was inactive. Besides, the outcome in [14], in [15], in assay [16], in [17], in assay [18] and in [19] was inactive. Besides, the AC50 in assay [9] is 10.8 µM (active).
Consider `CC(=NC#N)N(C)Cc1ccc(Cl)nc1`, for which the result in [1], in assay [2], in assay [3], in assay [4], in assay [5] and in assay [6] was inactive. Further, the result in assay [7], in [8], in assay [9], in [10], in [11] and in [12] was inactive. In addition, the outcome in [13], in assay [14], in assay [15], in [16], in assay [17] and in assay [18] was inactive. Moreover, in assay [19], the outcome was inactive.
As for `COc1cc(OC)nc(Sc2cccc(Cl)c2C(=O)O)n1`, the outcome in [1], in assay [2], in [3], in assay [4], in [5] and in [6] was inactive. Besides, the result in assay [7], in assay [8], in assay [20], in assay [9], in [10] and in [11] was inactive. For the same compound, the outcome in [12], in [13], in assay [14], in [15], in assay [16] and in assay [17] was inactive. Also, the result in assay [18] and in assay [19] was inactive.
